The text below walks through data of PubChem BioAssay (NCATS).

Experiment [1] has as its target Estrogen receptor (Homo sapiens) (UniProt P03372). The experiment can be described thus: qHTS assay for small molecule antagonists of estrogen receptor alpha signaling (AID 588513; active = well fitted curve in the direction sought with a large enough effect in the signal ratio, with a control signal flat, not every such curve was filed as active; the % refers to the signal ratio; note: % is set by controls: 0 for no effect and ±100 for the full control effect). Particulars: ER-alpha-UAS-bla HEK293, beta-lactamase ratio, antagonist mode; series mostly up to 76.9 µM. An outline of the steps: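 Fluorescence from CCF4 substrate after 2 h at room temperature gave reporter activity; cells had been exposed to compound and 0.5nM 17-beta-estradiol for 18 h at 37 C. Hill-equation fitting yielded IC50 and maximal response.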

Experiment [2] shares this target. Nature of the experiment: qHTS assay for small molecule agonists of estrogen receptor alpha signaling (AID 588514).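 Note: 0% = vehicle only and 100% = reference agonist; nearly all actives have a fitted effect of over 70% in size.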 Particulars: ER-alpha-UAS-bla HEK293, beta-lactamase ratio, 18 h; series mostly up to 76.8 µM. A digest of the protocol:
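Efficacy is expressed against 20 nM 17-beta-estradiol (100%) and DMSO basal (0%); EC50 from Hill equation. Assay: beta-lactamase reporter in ER-alpha-UAS-bla HEK 293 cells, 18 h compound incubation, CCF4 detection.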
In general terms: In qHTS, concentration-response curves come from the screen itself.

Experiment [3] in a line: qHTS assay for small molecule antagonists of peroxisome proliferator-activated receptor delta signaling (AID 588535).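 Note: cells co-treated with a PPAR-delta agonist as stimulator during compound exposure.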 Particulars: HEK293T PPARd-UAS-bla, beta-lactamase FRET ratio, 18 h; 460 nm channel. An outline of the steps:
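Fluorescence from CCF4-loaded GeneBLAzer PPAR-delta-UAS-bla HEK293T cells (2 hrs RT loading) quantified reporter inhibition after an 18 hr, 37 C compound exposure across a titration.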

In experiment [4] the target is Peroxisome proliferator-activated receptor gamma (Homo sapiens) (UniProt P37231). Nature of the experiment: qHTS assay for small molecule agonists of peroxisome proliferator-activated receptor gamma signaling (AID 588536; active = well fitted curve in the direction sought with a large enough effect in the signal ratio, with a control signal flat, not every such curve was filed as active; the % refers to the signal ratio;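 note: 0% = DMSO basal wells and 100% = rosiglitazone at 2 µM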). The settings on record: HEK293 PPARg-UAS-bla, beta-lactamase ratio, 16 h, percent of rosiglitazone response, DMSO as zero; series mostly up to 76.7 µM. An outline of the steps:
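Compound treatment: 16 h, 37 C, HEK293 GeneBLAzer cells. Detection: CCF4, 2 h RT. Values: Hill-fit EC50, efficacy as % of 2 uM rosiglitazone.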

Experiment [5] shares this target. The experiment can be described thus: qHTS assay for small molecule antagonists of peroxisome proliferator-activated receptor gamma signaling (AID 588537; active = well fitted inhibition curve with a large enough effect in the signal ratio, with a control signal flat, not every such curve was filed as active; the % refers to the signal ratio;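 note: reporter cells co-stimulated with 50 nM rosiglitazone agonist during compound treatment; % of control where 0% means no effect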). The settings on record: HEK293 PPARg-UAS-bla, beta-lactamase ratio, antagonist mode; series mostly up to 76.8 µM. A digest of the protocol:
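Fluorescence at 460 and 530 nm (405 nm excitation) reported beta-lactamase cleavage of CCF4 after 2 h room-temperature loading. HEK293 reporter cells in 1% charcoal/dextran-treated FBS had received compound and rosiglitazone for 16 h.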

Experiment [6] has as its target Vitamin D3 receptor (Homo sapiens) (UniProt P11473). Nature of the experiment: qHTS assay for small molecule antagonists of vitamin D receptor signaling (AID 588541).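 Note: receptor activated by calcitriol during compound treatment; % is set by controls: 0 for no effect and ±100 for the full control effect.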 The settings on record: HEK293T VDR-UAS-bla, beta-lactamase ratio, antagonist mode; series mostly up to 76.7 µM. An outline of the steps: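 VDR-UAS-bla HEK293T cells in 2% charcoal-stripped FBS were stimulated with 1-alpha,25-dihydroxyvitamin D3 (3 nM final) plus compound for 16 h at 37 C. The beta-lactamase CCF4 readout was normalized to 50 nM agonist and DMSO, and Hill fits gave IC50.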

Experiment [7] is described as follows: qHTS assay for small molecule agonists of retinoid X receptor alpha signaling (AID 588544).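 For activation: 0% = DMSO basal wells and 100% = reference agonist.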 Particulars: HEK293T RXRa-UAS-bla, beta-lactamase reporter, 18 h; 530 nm emission.
Experiment [8] deals with Retinoic acid receptor RXR-alpha (Homo sapiens) (UniProt P19793). Described as above. The settings on record: HEK293T RXRa-UAS-bla, beta-lactamase reporter, 18 h; series mostly up to 76.7 µM.
Chain of Retinoic acid receptor RXR-alpha (Homo sapiens) (P19793 whole entry, looked up): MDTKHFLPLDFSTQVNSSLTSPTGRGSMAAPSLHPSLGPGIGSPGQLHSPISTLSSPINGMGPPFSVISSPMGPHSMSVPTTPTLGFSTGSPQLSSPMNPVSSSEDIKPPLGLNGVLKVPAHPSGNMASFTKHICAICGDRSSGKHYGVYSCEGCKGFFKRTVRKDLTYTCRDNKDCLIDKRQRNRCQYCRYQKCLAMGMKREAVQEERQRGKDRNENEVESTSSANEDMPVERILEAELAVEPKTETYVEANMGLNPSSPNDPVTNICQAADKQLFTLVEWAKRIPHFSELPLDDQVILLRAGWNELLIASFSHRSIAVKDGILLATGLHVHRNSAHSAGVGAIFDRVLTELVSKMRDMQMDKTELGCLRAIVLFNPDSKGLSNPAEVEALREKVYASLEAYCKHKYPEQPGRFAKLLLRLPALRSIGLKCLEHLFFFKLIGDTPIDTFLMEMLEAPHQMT
Experiment [9] addresses Thyroid hormone receptor beta (Homo sapiens) (UniProt P10828). The experiment can be described thus: qHTS assay for small molecule agonists of thyroid hormone receptor beta signaling (AID 588545). Particulars: TR-UAS-bla GripTite HEK 293, beta-lactamase ratio, agonist mode, 18 h; series mostly up to 76.7 µM. A digest of the protocol:
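Cells (2500/well) were seeded, incubated 4 hrs at 37 C, dosed with a compound series, incubated 18 hrs, loaded with CCF4 dye for 2 hrs at RT, then read for fluorescence. Data were scaled between DMSO (0%) and 10 nM T3 (100%).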

Experiment [10] can be described thus: qHTS assay for small molecule antagonists of retinoid X receptor alpha signaling (AID 588546; active = well fitted inhibition curve with a large enough effect in the signal ratio, with a control signal flat, not every such curve was filed as active; the % refers to the signal ratio;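 note: cells stimulated with 9-cis-retinoic acid as agonist; % is set by controls: 0 for no effect and ±100 for the full control effect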). The settings on record: HEK293T RXRa-UAS-bla, beta-lactamase ratio, antagonist mode; measured here: W530 green channel, cytotoxicity proxy. A digest of the protocol:
(§1)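 Beta-lactamase reporter inhibition, read as CCF4 fluorescence ratio (ex 405, em 460/530 nm) after 2 h at RT. HEK293T UAS-bla cells, 2500/well, were stimulated with 9-cis-RA at 500 or 100 nM final alongside test compound for 18 h at 37 C.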

The target of experiment [11] is Retinoic acid receptor RXR-alpha (Homo sapiens) (UniProt P19793). Described as above. The settings on record: HEK293T RXRa-UAS-bla, beta-lactamase ratio, antagonist mode. A digest of the protocol:
as §1

Experiment [12] in a line: qHTS assay for small molecule activators of the nuclear factor-kappa B (NF-kB) signaling pathway (AID 651749; active = well fitted activation curve with a large enough effect in the signal ratio; the % refers to the signal ratio; note: % of control where 0% means no effect). The settings on record: NF-kB-bla ME-180 cells, beta-lactamase FRET ratio, 16 h; activation: stronger effect = higher value. An outline of the steps: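 In this qHTS format, compounds acting as activators increase NF-kB-driven beta-lactamase in ME-180 cells, measured as disrupted FRET after 16 hr exposure at 37C and 5% CO2.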

Experiment [13] in a line: qHTS assay for environmental chemicals that activate the Aryl hydrocarbon Receptor (AhR) signaling pathway (AID 651777; active = well fitted curve in the direction sought with a large enough effect; an effect the other way counts as inactive or inconclusive; note: nearly all actives have a fitted effect of over 15% in size; note: potency is the fitted concentration of half-maximal effect; for activation: % of control where 0% means no effect). The settings on record: 1A2-DRE human hepatoma cells, luciferase, 24 h; activation: stronger effect = higher value. A digest of the protocol:
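Human hepatoma 1A2-DRE cells, stably carrying a dioxin response element and CYP1A2 promoter driving luciferase, were exposed to compounds for 24 hr at 37 C and 5% CO2. Luciferase signal was then read after 30 min One-Glo at room temperature.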

Experiment [14] can be described thus: qHTS assay for small molecule agonists of the antioxidant response element (ARE) signaling pathway measured by Nrf2-dependant transcriptional activity - cell viability counter screen (AID 720653; active = well fitted curve in the direction sought with a large enough effect in the repeat runs; an effect the other way counts as inactive or inconclusive; note: % is set by controls: 0 for no effect and ±100 for the full control effect). The settings on record: ARE-bla HepG2 viability, CellTiter-Glo ATP luminescence, 16 h; max response: stronger effect = lower value. An outline of the steps: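 ARE-bla HepG2 cells treated with compounds for 16 h at 37C; this counter screen measures viability as intracellular ATP by CellTiter-Glo luminescence after 30 min at room temperature.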

Experiment [15] is described as follows: qHTS assay for cell viability of HEK293 cells (AID 743288; active = well fitted curve in the direction sought with a large enough effect; an effect the other way counts as inactive or inconclusive; note: % is set by controls: 0 for no effect and ±100 for the full control effect; nearly all actives have a fitted effect of over 50% in size). Particulars: ATP luminescence (CellTiter-Glo), 18 h; max response: stronger effect = lower value. An outline of the steps:
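Viable-cell counts were inferred from luciferase-based ATP content in HEK293 cells seeded at 2,000/well, pre-incubated ≥5 h, then dosed with DMSO-solubilised compounds for 18 h at 37 C.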

The nature of experiment [16]: qHTS assay for cell viability of the p53RE-bla HCT-116 cell line (AID 743292; active = well fitted curve in the direction sought with a large enough effect; an effect the other way counts as inactive or inconclusive; note: % is set by controls: 0 for no effect and ±100 for the full control effect; nearly all actives have a fitted effect of over 55% in size). Particulars: p53RE-bla HCT-116 viability, ATP luminescence, 16 h; series mostly up to 95 µM. An outline of the steps:
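CellSensor p53RE-bla HCT-116 cells, 4,000/well, preincubated 5 h at 37 C, then exposed to compounds in DMSO for 16 h at 37 C. Viability read as CellTiter-Glo luminescence (intracellular ATP) after 30 min at room temperature.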

Experiment [17] concerns the target Nuclear receptor subfamily 1 group I member 2 (Rattus norvegicus) (UniProt Q9R1A7). The experiment can be described thus: qHTS assay for small molecule activators of the rat pregnane X receptor (rPXR) signaling pathway (AID 651751; call rule not given here; note: 0% is about no effect). Particulars: rPXR reporter cells, luciferase (One-Glo), 24 h.
The nature of experiment [18]: qHTS assay for small molecule activators of the human pregnane X receptor (PXR) signaling pathway (AID 720659; call rule not given here; note: 0% is about no effect). The settings on record: DPX-2 HepG2 CYP3A4-luciferase, 24 h; series mostly up to 92.3 µM.
For experiment [19], the target named is Vitamin D3 receptor (Homo sapiens) (UniProt P11473). The experiment can be described thus: qHTS assay for small molecule agonists of vitamin D receptor signaling (AID 588543).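 Note: 0% = DMSO basal and 100% = reference agonist control.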 Particulars: HEK293T VDR-UAS-bla, beta-lactamase ratio, 16 h; series mostly up to 76.8 µM. An outline of the steps:
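Reporter cells (HEK293T, VDR-UAS-bla) were seeded in medium with 2% charcoal-stripped serum and incubated 5 h, then compounds in concentration series were added for 16 h at 37 °C. Stimulation was scaled between DMSO basal and 50 nM 1α,25-dihydroxyvitamin D3.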

Experiment [20] addresses Peroxisome proliferator-activated receptor alpha (Homo sapiens) (UniProt Q07869). The experiment can be described thus: qHTS assay for small molecule agonists of the peroxisome proliferator-activated receptor alpha (PPARalpha) signaling pathway (AID 651778; active = well fitted curve in the direction sought with a large enough effect; an effect the other way counts as inactive or inconclusive; note: % of control where 0% means no effect). The settings on record: PathHunter PPARalpha complementation, chemiluminescence, 6 h; max response: stronger effect = higher value. A digest of the protocol:
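Enzyme-fragment complementation assay in which ligand-bound PPARalpha translocates and forms an active enzyme that generates chemiluminescence. Cells were plated overnight, exposed to compound for 6 hr at 37 C, and then given detection reagent for 60 min at room temperature.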

Records with an inconclusive call do not appear. Active and inactive are the calls of the source. Unless noted, calls come from the whole dose curve.

Chain of Peroxisome proliferator-activated receptor gamma (Homo sapiens) (P37231 whole entry, looked up): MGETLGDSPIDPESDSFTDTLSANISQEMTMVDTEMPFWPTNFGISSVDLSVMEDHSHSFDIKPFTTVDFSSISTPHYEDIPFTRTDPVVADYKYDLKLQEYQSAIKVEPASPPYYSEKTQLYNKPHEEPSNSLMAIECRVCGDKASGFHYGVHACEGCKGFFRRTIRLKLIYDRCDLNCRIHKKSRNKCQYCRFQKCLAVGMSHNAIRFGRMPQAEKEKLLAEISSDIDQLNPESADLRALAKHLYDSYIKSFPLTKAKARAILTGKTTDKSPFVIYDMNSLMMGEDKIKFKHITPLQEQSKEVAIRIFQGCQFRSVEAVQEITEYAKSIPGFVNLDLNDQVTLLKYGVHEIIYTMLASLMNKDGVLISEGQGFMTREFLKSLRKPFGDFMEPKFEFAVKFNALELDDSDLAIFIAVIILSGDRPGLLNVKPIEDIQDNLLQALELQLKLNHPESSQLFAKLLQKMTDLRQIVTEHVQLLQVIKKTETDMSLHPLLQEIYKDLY
Chain of Estrogen receptor (Homo sapiens) (P03372 whole entry, looked up): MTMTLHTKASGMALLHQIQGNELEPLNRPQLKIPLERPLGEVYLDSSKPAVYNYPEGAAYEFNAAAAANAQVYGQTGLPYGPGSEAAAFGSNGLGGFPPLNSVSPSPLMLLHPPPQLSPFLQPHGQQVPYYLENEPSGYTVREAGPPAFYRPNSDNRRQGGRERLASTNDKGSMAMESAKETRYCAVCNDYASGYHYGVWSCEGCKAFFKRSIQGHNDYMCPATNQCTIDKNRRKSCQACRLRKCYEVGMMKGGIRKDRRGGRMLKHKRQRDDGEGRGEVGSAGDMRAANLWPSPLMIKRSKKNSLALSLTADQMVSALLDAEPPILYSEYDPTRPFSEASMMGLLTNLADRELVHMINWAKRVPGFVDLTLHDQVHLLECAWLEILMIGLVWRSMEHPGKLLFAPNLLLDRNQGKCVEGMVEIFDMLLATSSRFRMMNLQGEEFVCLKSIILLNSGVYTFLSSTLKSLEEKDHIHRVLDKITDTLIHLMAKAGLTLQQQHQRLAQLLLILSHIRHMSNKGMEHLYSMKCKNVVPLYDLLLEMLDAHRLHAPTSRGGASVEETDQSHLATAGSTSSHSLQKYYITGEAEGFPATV
Chain of Vitamin D3 receptor (Homo sapiens) (P11473 whole entry, looked up): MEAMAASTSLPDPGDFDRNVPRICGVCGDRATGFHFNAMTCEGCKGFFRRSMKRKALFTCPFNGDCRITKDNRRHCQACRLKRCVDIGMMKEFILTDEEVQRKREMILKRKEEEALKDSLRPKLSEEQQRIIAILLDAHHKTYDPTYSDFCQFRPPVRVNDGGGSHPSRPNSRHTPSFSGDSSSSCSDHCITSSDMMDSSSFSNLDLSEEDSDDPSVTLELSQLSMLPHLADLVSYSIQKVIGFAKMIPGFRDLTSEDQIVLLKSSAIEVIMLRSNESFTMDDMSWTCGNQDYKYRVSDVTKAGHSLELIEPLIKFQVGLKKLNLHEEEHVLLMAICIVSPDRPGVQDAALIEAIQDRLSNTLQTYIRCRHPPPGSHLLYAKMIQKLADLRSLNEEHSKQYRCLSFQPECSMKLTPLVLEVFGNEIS
Chain of Nuclear receptor subfamily 1 group I member 2 (Rattus norvegicus) (Q9R1A7 whole entry, looked up): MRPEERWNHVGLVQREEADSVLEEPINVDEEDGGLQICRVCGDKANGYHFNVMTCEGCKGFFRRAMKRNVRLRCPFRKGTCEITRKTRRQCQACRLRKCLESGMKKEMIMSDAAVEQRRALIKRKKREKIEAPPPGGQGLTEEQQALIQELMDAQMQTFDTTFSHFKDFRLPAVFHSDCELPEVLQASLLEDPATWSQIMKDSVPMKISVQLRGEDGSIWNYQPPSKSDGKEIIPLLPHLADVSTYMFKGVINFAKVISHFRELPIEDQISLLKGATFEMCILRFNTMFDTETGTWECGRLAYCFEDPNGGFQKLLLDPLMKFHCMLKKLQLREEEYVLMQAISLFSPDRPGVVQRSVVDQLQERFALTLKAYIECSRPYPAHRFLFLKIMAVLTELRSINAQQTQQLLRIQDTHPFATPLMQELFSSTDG
Chain of Thyroid hormone receptor beta (Homo sapiens) (P10828 whole entry, looked up): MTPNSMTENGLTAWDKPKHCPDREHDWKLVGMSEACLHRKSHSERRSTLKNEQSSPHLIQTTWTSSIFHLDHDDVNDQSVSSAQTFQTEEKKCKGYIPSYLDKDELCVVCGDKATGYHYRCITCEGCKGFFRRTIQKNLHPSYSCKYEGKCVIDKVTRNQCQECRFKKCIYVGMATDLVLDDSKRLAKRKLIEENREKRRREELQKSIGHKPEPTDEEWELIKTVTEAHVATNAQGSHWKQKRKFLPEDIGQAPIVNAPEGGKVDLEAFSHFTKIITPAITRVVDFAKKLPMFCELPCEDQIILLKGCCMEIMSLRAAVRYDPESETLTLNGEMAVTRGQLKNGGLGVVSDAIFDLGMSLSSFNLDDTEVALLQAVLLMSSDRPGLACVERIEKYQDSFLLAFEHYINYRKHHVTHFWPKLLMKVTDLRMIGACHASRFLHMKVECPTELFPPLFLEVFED
Chain of Peroxisome proliferator-activated receptor alpha (Homo sapiens) (Q07869 whole entry, looked up, the tested form may be a part): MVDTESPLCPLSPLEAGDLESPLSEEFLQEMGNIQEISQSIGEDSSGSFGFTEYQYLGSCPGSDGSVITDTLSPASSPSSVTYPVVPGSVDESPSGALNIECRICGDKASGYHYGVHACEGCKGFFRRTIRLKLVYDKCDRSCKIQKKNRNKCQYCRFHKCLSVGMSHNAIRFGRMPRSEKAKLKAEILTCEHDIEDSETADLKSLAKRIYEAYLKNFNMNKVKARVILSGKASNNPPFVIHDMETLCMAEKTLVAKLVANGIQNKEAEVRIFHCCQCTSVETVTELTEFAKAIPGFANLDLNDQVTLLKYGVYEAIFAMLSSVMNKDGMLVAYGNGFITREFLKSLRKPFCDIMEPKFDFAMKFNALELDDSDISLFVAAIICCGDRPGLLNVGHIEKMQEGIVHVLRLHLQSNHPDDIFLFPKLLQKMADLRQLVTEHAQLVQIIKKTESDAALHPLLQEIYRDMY

In the case of `CNc1nc(=O)n(C2CCC(O)CC2)c(=O)n1C` (centres undefined), the Potency result in experiment [1], in [2], in experiment [5], in [6], in experiment [8] and in experiment [9] was “inactive” each time. In experiment [16], the Potency entry is “inactive”. The max response in experiment [3] was 29.9%; in experiment [7] it was -9.94%; in [10] it was -9.65%; in experiment [11], 4.66% (inactive); in experiment [14] it was -6.82% (inactive); in [15], -1.62% (inactive). For the same compound, the max response in experiment [17] was -0.414% (inactive). For the same compound, the result in experiment [4] and in experiment [18] was inactive. In addition, the activation in experiment [12] was -0.329% (inactive); in experiment [13], -1.26% (inactive).

For `O=C(c1ccc(Cl)cc1)c1ccc(Cl)cc1`, the Potency result in experiment [1], in experiment [2], in experiment [5], in [6], in experiment [8] and in experiment [9] was “inactive” throughout. For the same compound, the Potency entry in [16] is “inactive”. Moreover, the max response in experiment [3] is 24.6%; in experiment [7] it was 6.29%; in experiment [10], -11.4%; in [11] it was 7.91% (inactive); in experiment [20], -1.26% (inactive); in experiment [14], -5.32% (inactive). Also, the max response in [17] was 0.85% (inactive). Moreover, the result in experiment [4], in [19] and in [18] was inactive. Also, the activation is 1.57% (inactive) in experiment [12] and -0.153% (inactive) in experiment [13].

As to `Cn1c(=O)[nH]c(=O)n(C2CCCCC2)c1=O`, the Potency entry in experiment [1], in [2], in experiment [8], in experiment [9] and in experiment [16] was “inactive” each time. Moreover, the result in experiment [4], in experiment [19] and in experiment [18] was inactive. The max response in experiment [7] was -3.38%; in [10], -9.26%; in experiment [11] it was 5.47% (inactive); in experiment [14], -9.94% (inactive); in [15], -7.06% (inactive); in experiment [17], 1.25% (inactive). The activation in experiment [12] was -1.18% (inactive); in experiment [13], -1.1% (inactive).

Regarding `Cn1c(=O)[nH]c(=O)n(C2CCC(O)CC2)c1=O` (centres undefined), the Potency entry in [1], in [2], in experiment [5], in [6], in experiment [8] and in experiment [9] was “inactive” each time. The Potency entry in experiment [16] is “inactive”. Besides, the max response in experiment [3] is 54.4%; in experiment [7], -1.18%; in experiment [10], -1.59%; in experiment [14], 7.46% (inactive); in [17] it was -2.03% (inactive). Also, the result in [19] and in [18] was inactive. For the same compound, the results for the activation in experiment [12] and in experiment [13] were -0.274% (inactive) and 1.88% (inactive), respectively.

As to `Cc1ccc(N=Nc2c(O)ccc3ccccc23)c(C)c1`, the Potency entry in experiment [1], in [2], in experiment [5], in experiment [6], in experiment [9] and in [16] was “inactive” in each case. The max response in experiment [3] is 9.29%; in [10], -15.2%; in experiment [11], -32% (inactive); in [20], 0.784% (inactive); in [14], -17.4% (inactive); in [17] it was 13.1% (inactive). Besides, the outcome in [4] and in experiment [19] was inactive. Also, the activation in [12] is 6% (inactive). Moreover, in experiment [13], the Potency is 31.6 µM (active).

With `CCCCCCCOC(=O)c1ccccc1C(=O)OCCCCCCC`, the Potency entry in experiment [1], in experiment [2], in experiment [6], in [8], in experiment [9] and in [16] was “inactive” in each case. The max response in [3] is -7.26%; in experiment [7] it was -2.68%; in experiment [10], -8.81%; in experiment [11], 5.05% (inactive); in experiment [20], 0.0123% (inactive); in experiment [14], 6.19% (inactive). Moreover, the results for the max response in experiment [15] and in experiment [17] were -8.86% (inactive) and -1.98% (inactive), respectively. Besides, the outcome in experiment [4], in experiment [19] and in [18] was inactive. The activation was -1.95% (inactive) in experiment [12] and -0.336% (inactive) in [13].
